Hits are enriched below; roughly 32% of the tested compounds scored in any of these assays.
CYP2C19 inh: blocks human cytochrome P450 2C19; P33261; CYP2C19 Supersomes, luciferin-H EGE luminescence, 30 min; inhibition, % at 5 µM; hit rate 21% among 96,000; AID 778;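 active = CYP2C19 inhibition above a set limit at 5 µM in the primary screen, cut at about 50% in these data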;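 also: plate controls were negative control wells for no effect and 2.5 mM tranylcypromine positive control for full effect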
CYP2C9 inh: blocks human cytochrome P450 2C9. inhibition, % at 5 µM. hit rate 20% among 96,000. AID 777. CYP2C9 Supersomes, luciferin-H conversion, luminescence;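 active = blocking of liver enzyme CYP2C9 beyond about 50% at 5 µM, limit read from the data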
Target sequence (P11712 whole entry, looked up): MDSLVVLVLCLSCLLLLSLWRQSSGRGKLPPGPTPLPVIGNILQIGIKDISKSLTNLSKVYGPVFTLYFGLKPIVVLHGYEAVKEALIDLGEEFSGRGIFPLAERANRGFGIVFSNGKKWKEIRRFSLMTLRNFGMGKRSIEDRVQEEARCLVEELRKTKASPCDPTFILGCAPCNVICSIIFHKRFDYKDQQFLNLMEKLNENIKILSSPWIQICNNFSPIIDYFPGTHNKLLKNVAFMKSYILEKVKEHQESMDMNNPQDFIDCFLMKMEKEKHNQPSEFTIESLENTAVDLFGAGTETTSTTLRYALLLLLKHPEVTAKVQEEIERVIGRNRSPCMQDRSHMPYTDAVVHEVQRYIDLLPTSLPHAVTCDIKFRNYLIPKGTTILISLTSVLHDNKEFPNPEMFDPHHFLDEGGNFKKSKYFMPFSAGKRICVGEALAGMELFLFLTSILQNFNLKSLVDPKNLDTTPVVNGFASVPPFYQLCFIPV
PostGolgi yeast: growth inhibition of a yeast mutant, post-Golgi transport screen. inhibition, % at 10 µM. hit rate 0.9% among 98,000. post-Golgi transport phenotypic cell assay;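 also: yeast cells grown in 1536-well plates; yeast grown about 18 h at 30C before absorbance read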
PostGolgi ctrl: inhibits growth of the yeast control strain; inhibition, % at 10 µM; efflux-deficient yeast background strain, growth absorbance A615, 16 h; AID 738; hit rate 5% among 98,000
CYP2C19 act: activators of human cytochrome P450 2C19 | P33261 | recombinant CYP2C19, luciferin-H EGE luminescence; active compounds read high; 0 = fully inhibited enzyme, 1 = untreated enzyme | activation factor at 5 µM | 96,000 tested, under 10 active | AID 1025;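 active = activation factor of at least 2 at 5 µM in the primary screen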;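 also: 0 = wells with 2.5 mM tranylcypromine and 1 = vehicle-only wells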
CYP2C9 activ: activators of human CYP2C9. P11712. recombinant CYP2C9, luciferin-H conversion, luminescence; active compounds read high; factor 1 = untreated enzyme, 0 = blocked. activation factor at 5 µM. hit rate 1.4% among 96,000;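 active = activation factor of 2 or more for CYP2C9 at a 5 µM dose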;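 also: 0 = sulfaphenazole-blocked wells and 1 = vehicle-only wells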
Numbers without * were called inactive; . = no result given. Rule as the data show it, unless noted: active = inhibition above about 30%; inactive = the rest.

SMILES	CYP2C19 inh	CYP2C9 inh	PostGolgi yeast	PostGolgi ctrl	CYP2C19 act	CYP2C9 activ
CC(C)NC(=O)NC(=O)COC(=O)c1ccccc1Oc1ccccc1	46	47	8	11	0.5	0.5
CCOC(=O)C1=C(Cn2cnc3ccccc32)NC(=O)NC1c1cc(C)ccc1C (stereo not drawn)	46	30	-3	21	0.5	0.7
S=C(c1ccc(-c2ccccc2Cl)o1)N1CCOCC1	44	-55	6	11	0.6	1.5
COC(=O)c1ccc(N2C(=O)CC(Sc3n[nH]c(C)n3)C2=O)cc1 (stereo not drawn)	8	5	3	12	0.9	1
O=C(Cn1c(C(F)(F)F)nc2ccccc21)c1ccc(Cl)cc1	100*	44	-2	-2	0	0.6
COc1ccc2c(CN(C)c3ccccc3)cc(=O)oc2c1	97*	36	6	7	0	0.6
CCOCCOCN(C#N)c1nc(OC)nc(N(C)C)n1	64*	-44	-5	2	0.4	1.4
CC1(C)CC(=O)c2cc(OCC(=O)NCCN3CCCc4ccccc43)ccc2O1	8	18	15	6	0.9	0.8
Cc1cccc(CCNC(=O)CCc2c(C)nc3ncnn3c2C)c1	7	6	9	7	0.9	0.9
Cc1ccc(C23CC4CC(CC(NC(=O)N5CCN(C)CC5)(C4)C2)C3)cc1	36	30	2	7	0.6	0.7
Cc1ccc(-c2nnc(SCC(=O)CC(=O)Nc3ccccc3)n2-c2ccccc2)cc1	3	20	-1	2	1	0.8
Cc1ncsc1C(=O)N1N=C2/C(=C/c3ccccc3)CCCC2C1c1ccccc1 (stereo not drawn)	6	52*	-1	26	0.9	0.5
Cc1ccc(NC(=O)Cn2c(=O)oc3cc(S(=O)(=O)N4CCC(C)CC4)ccc32)cc1C	5	67*	-2	-4	1	0.3
O=C(c1ccc(Cl)nc1)N1CCc2ccccc2C1	98*	47	0	-8	0	0.5
c1ccc(-c2noc(CN3CCN(c4ccccc4)CC3)n2)cc1	71*	45	-1	10	0.3	0.6
O=C(CSc1nc2cc(Cl)ccc2o1)c1cccs1	58*	60*	2	3	0.4	0.4
N#CC1=C(N)OC2=C(C(=O)CCC2)C1CCc1ccccc1 (stereo not drawn)	94*	92*	11	6	0.1	0.1
N#Cc1nc(Cc2ccccc2)oc1NCCCn1ccnc1	92*	77*	6	-6	0.1	0.2
CC1CCCCC1NS(=O)(=O)c1ccc(S(=O)(=O)N2CCN(CCC#N)CC2)cc1 (stereo not drawn)	52*	45	-2	7	0.5	0.6
COc1ccc(S(=O)(=O)Nc2cc(Sc3ncn[nH]3)c(O)c3ccccc23)cc1	97*	94*	17	10	0	0.1
Cc1cccc(-n2c(C)nc3sccc3c2=O)c1	42	2	-1	1	0.6	1
Cn1c2c(c(=O)n(C)c1=O)CN(Cc1ccc3c(c1)OCO3)CN2	2	-9	-10	-7	1	1.1
Cc1cc(C2C(=O)C(C(=O)c3ccc(Cl)cc3)C(=O)CC2(C)C)on1 (stereo not drawn)	-12	39	8	-6	1.1	0.6
CC(C)(C)OC(=O)N1CC2Cc3[nH]c(=O)ccc3C(C2)C1 (stereo not drawn)	18	-3	-6	3	0.8	1
CN(C)CCNc1oc(-c2ccccc2F)nc1C#N	-1	3	-7	7	1	1
SMILES	CYP2C19 inh	CYP2C9 inh	PostGolgi yeast	PostGolgi ctrl	CYP2C19 act	CYP2C9 activ
Cc1c(NC(=O)CSc2ccc3c(c2)OCCO3)c(=O)n(-c2ccccc2)n1C	-7	0	2	1	1.1	1
Brc1ccc(-c2nnc3n2CCCCC3)cc1	22	-3	0	-5	0.8	1
COCCn1c(SCC(=O)N2CCCc3ccccc32)nc2c(c1=O)SC(C)C2 (stereo not drawn)	34	95*	8	14	0.7	0
COc1cccc(N2C(=O)C(c3ccccc3)=C(c3nc4ccccc4s3)C2NC(C)=O)c1 (stereo not drawn)	56*	51*	-3	8	0.4	0.5
COc1ccc(NC(=O)CSc2nc(C)cc(C(F)(F)F)n2)cc1	65*	-59	-8	-4	0.4	1.6
C=C(C)Cn1c(-c2ccc(OC)cc2)nc2ccccc21	90*	96*	0	19	0.1	0
Fc1ccc(Br)cc1C1C=C(c2ccc(Br)s2)Nc2ncnn21 (stereo not drawn)	96*	46	3	4	0	0.5
C=CCOc1c2ccc(C(=O)NCCc3ccc(C)cc3)cc2nn1C	13	20	-3	-3	0.9	0.8

Assay outcomes from PubChem.
